Laboratory results: PubChem BioAssay (NCATS)
Inconclusive results are not listed. A call without a number means that no potency is given here. Activity calls are given as the source filed them. Calls come from the whole dose curve; as a rule, active = well fitted inhibition curve with a large enough effect; inconclusive = small, poorly fitted or top-dose-only effect; inactive = flat fitted curve, though single readings scatter.

Key:
[1] = molecular target: Voltage-gated inwardly rectifying potassium channel KCNH2 (Homo sapiens) (UniProt Q12809); test: qHTS Assay for Small Molecule Inhibitors of the Human hERG Channel Activity (AID 588834);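 note: lower thallium flux fluorescence means stronger hERG block; nearly all actives have a fitted effect of over 50% in size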
Sequence of Voltage-gated inwardly rectifying potassium channel KCNH2 (Homo sapiens) (Q12809 whole entry, looked up): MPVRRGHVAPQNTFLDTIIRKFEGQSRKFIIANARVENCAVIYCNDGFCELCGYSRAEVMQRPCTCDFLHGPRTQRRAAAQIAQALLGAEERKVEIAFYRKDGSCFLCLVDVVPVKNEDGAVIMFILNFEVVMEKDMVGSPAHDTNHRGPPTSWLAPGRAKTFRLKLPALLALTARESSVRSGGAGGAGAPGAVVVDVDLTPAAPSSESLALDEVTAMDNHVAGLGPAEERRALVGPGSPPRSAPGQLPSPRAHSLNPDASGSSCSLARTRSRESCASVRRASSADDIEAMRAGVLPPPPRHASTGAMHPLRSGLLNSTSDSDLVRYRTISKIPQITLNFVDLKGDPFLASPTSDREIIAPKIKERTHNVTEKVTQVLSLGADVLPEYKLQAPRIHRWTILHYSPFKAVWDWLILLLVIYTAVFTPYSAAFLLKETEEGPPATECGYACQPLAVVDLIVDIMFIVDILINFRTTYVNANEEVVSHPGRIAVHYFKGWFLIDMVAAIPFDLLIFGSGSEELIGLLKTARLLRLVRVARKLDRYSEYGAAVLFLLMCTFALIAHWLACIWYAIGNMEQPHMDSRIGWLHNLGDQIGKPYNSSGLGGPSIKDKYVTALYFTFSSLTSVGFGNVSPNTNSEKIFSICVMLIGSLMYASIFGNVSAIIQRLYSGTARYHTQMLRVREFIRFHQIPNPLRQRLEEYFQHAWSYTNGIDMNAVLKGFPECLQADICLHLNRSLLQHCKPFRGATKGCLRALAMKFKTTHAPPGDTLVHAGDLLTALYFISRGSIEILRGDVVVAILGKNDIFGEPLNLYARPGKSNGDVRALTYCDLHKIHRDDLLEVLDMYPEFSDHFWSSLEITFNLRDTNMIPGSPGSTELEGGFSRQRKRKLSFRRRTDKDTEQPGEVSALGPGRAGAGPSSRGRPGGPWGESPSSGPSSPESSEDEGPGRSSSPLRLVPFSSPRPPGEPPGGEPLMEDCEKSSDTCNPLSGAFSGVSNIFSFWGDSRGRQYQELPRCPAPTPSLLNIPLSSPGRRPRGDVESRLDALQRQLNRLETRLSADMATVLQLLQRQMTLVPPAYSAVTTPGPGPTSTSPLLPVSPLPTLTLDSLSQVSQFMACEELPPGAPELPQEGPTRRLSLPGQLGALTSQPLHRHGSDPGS
Procedure, shortened: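 Concentration-response qHTS measuring drop in thallium-sensitive dye signal. U2OS cells carrying BacMam hERG; compound exposure ~10 min, then stimulation buffer and 2 min read at 1 sec intervals.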

[2] = molecular target: Luciferin 4-monooxygenase (Photinus pyralis) (UniProt P08659); test: Biochemical firefly luciferase enzyme assay for NPC (AID 624030); note: nearly all actives have a fitted effect of over 70% in size
Sequence of Luciferin 4-monooxygenase (Photinus pyralis) (P08659 whole entry, looked up): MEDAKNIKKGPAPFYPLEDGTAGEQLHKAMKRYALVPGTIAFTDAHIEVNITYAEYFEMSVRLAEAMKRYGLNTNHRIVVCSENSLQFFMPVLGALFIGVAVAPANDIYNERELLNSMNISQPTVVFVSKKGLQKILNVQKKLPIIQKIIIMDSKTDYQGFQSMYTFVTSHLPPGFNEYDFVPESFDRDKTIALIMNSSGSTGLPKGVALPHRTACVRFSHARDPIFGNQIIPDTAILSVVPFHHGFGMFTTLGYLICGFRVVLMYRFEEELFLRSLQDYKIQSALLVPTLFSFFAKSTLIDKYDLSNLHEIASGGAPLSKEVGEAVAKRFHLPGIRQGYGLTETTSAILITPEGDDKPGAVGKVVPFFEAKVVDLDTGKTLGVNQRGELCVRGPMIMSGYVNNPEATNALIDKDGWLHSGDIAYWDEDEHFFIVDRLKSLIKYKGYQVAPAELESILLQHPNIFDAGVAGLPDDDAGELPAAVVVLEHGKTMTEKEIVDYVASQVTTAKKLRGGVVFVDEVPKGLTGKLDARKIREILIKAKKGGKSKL
Procedure, shortened: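 Counter-screen for direct inhibition of the luciferase enzyme by approved-drug library compounds, run at 10 nM enzyme in 50 mM Tris acetate (final). Luminescence was read within 5 min of enzyme-buffer addition and normalized to PTC124 versus DMSO (0%).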
Potency is the fitted concentration of half-maximal effect.

Row | Structure (SMILES) | Potency [1] | Potency [2]
1 | CN1CCN(c2c(F)cc3c(=O)c(C(=O)O)cn4c3c2SCC4)CC1 | inactive | inactive
2 | O=C(c1ccc(F)cc1)C1CCN(CCn2c(=S)[nH]c3ccccc3c2=O)CC1 | 0.251 µM (active) | inactive
3 | NC(=O)C1(N2CCCCC2)CCN(CCCC(=O)c2ccc(F)cc2)CC1 | 3.55 µM (active) | inactive
4 | N=C(N)N1CCc2ccccc2C1 | inactive | inactive
5 | OCc1ccccn1 | inactive | inactive
6 | O=C(O)CCc1nc2ccccc2[nH]1 | inactive | inactive
7 | CC(C)CCCC(C)N (configuration not stated) | inactive | inactive
8 | CC(=O)NO | inactive | inactive
9 | Cn1c(=O)c2[nH]c(Br)nc2n(C)c1=O | inactive | inactive
10 | C[C@@H](O)[C@H]1C(=O)N2C(C(=O)O)=C(S[C@@H]3CN[C@H](CNS(N)(=O)=O)C3)[C@H](C)[C@H]12 | inactive | inactive
11 | C#C[C@]1(O)CC[C@H]2[C@@H]3CCC4=CC(=O)CC[C@@H]4[C@H]3CC[C@@]21CC | inactive | inactive
12 | CN=C(N)NCCC[C@H](N)C(=O)O | inactive | inactive
13 | O=C1C(CCS(=O)c2ccccc2)C(=O)N(c2ccccc2)N1c1ccccc1 (configuration not stated) | inactive | inactive
14 | NCCNC(=O)c1ccc(Cl)cn1 | inactive | inactive
15 | Cc1cc(NS(=O)(=O)c2ccc(N)cc2)nc(C)n1 | inactive | inactive
16 | CCCCC(CC)COC(=O)/C=C/c1ccc(OC)cc1 (configuration not stated) |  | inactive
17 | NC1CCN(c2nc3c(cc2F)c(=O)c(C(=O)O)cn3-c2ccc(F)cc2F)C1 (configuration not stated) | inactive | inactive
18 | CCC(CC)(CC(=O)Nc1cccc(/C=C/c2nc(C3CCC3)cs2)c1)C(=O)O | inactive | 5.73 µM (active)
19 | C/C=C/C=N/NC(=O)c1ccncc1 | inactive | inactive
20 | O=C(O)Cc1csc(-c2ccc(Cl)cc2)n1 | inactive | inactive
21 | Cc1cccc(C)c1NC(=O)CN1CCCCCC1 | inactive | inactive
22 | NS(=O)(=O)c1cc(C(=O)O)cc(N2CCCC2)c1Oc1ccccc1 | inactive | inactive
23 | CCCCCCCCCCCCSCCOCCO | inactive | inactive
24 | NS(=O)(=O)c1ccc(Cl)c(S(N)(=O)=O)c1 | inactive | inactive
25 | C#C[C@]1(O)CC[C@H]2[C@@H]3CCc4cc(OC)ccc4[C@H]3CC[C@@]21C | inactive | inactive

Row | Structure (SMILES) | Potency [1] | Potency [2]
26 | CCOc1ccccc1OCCN[C@H](C)Cc1ccc(OC)c(S(N)(=O)=O)c1 | 14.1 µM (active) | inactive
27 | CCNC(=O)NCc1cccc(Cl)c1 | inactive | inactive
28 | COc1cc(C(=O)NCc2ccc(OCCN(C)C)cc2)cc(OC)c1OC | inactive | inactive
29 | Cc1cccc(C)c1NC(=O)CN1CCCC1 | inactive | inactive
30 | COc1cc(NS(=O)(=O)c2ccc(N)cc2)ncn1 | inactive | inactive
31 | CC(C)(C)NC[C@H](O)COc1nsnc1N1CCOCC1 | inactive | inactive
32 | Cc1ccc(S(=O)(=O)NC(=O)NC2CCCC2)cc1 | inactive | inactive
33 | CC(=O)Nc1ccc(CC(=O)O)cc1 | inactive | inactive
34 | Nc1ccc(C(=O)NCC(=O)O)cc1 | inactive | inactive
35 | CCN(CC)CCNC(=O)COc1ccc(OC)cc1 | inactive | inactive
36 | CN(Cc1ccc(C(C)(C)C)cc1)Cc1cccc2ccccc12 | 7.94 µM (active) | inactive
37 | O=C(Nc1ncc([N+](=O)[O-])s1)c1cccs1 | inactive | 3.61 µM (active)
38 | c1ccc(CC2=NCCN2)cc1 | inactive | inactive
39 | Nc1nc(-c2ccccc2)c(Br)c(=O)[nH]1 | inactive | inactive
40 | Nc1nc(N)c(-c2ccccc2)s1 | inactive | inactive
41 | O=C(O)C(Cc1cc(I)c(O)c(I)c1)c1ccccc1 (configuration not stated) |  | inactive
42 | Cc1cc(C)cc(OCC2CNC(=O)O2)c1 (configuration not stated) | inactive | inactive
43 | CCCc1ncc(C[n+]2ccccc2C)c(N)n1 | inactive | inactive
44 | CCOC(=O)[C@H](CCc1ccccc1)N[C@@H](C)C(=O)N1[C@H](C(=O)O)C[C@H]2CCCC[C@@H]21 | inactive | inactive
45 | COc1cc(O)c(C(=O)c2ccccc2)cc1S(=O)(=O)O | inactive | inactive
46 | O=S(c1cc(Cl)cc(Cl)c1O)c1cc(Cl)cc(Cl)c1O |  | 32.2 µM (active)
47 | CC(C)Cc1ccc(CC(=O)O)cc1 | inactive | inactive
48 | COc1cc(C(=O)N2CCCCCCC2)cc(OC)c1OC | inactive | inactive
49 | Cc1ccccc1OCC(O)CO (configuration not stated) | inactive | inactive
50 | COc1cc(N)c(Cl)cc1C(=O)NC1CCN(Cc2ccccc2)CC1 | 5.01 µM (active) | inactive
